The full list was thinned out, with hits kept by preference.
HT1080 IDH1KD tx: toxicity to HT-1080 IDH1 knockdown cells (counter line); HT-1080 IDH1 knockdown viability, ATP luminescence, 48 h; Potency, µM (doses to about 46.1 µM), for inactives: at the top dose activity, negative = toxicity, actives largely listed as cytotoxic; hit rate 2% among 360,000;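 note: potency is the fitted concentration of half-maximal effect; 0% = DMSO wells and -100% = cell-free medium wells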
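CellTiter-Glo luminescence after 48 h compound exposure at 37 degrees C of IDH1-knockdown HT-1080 cells in 5% FBS RPMI. %Activity scaled between DMSO wells and cell-free media wells, with curves fitted and assigned curve classes.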
12-LOX inh: ALOX12 (human) lipoxygenase inhibition; P18054; purified 12hLO, xylenol orange hydroperoxide absorbance; Potency, µM (doses to about 108 µM), for the others: top-dose activity change, negative = inhibition, actives largely listed as inhibitors; hit rate 1.1% among 580,000; note: potency is the fitted concentration of half-maximal effect
Target sequence (P18054 whole entry, looked up): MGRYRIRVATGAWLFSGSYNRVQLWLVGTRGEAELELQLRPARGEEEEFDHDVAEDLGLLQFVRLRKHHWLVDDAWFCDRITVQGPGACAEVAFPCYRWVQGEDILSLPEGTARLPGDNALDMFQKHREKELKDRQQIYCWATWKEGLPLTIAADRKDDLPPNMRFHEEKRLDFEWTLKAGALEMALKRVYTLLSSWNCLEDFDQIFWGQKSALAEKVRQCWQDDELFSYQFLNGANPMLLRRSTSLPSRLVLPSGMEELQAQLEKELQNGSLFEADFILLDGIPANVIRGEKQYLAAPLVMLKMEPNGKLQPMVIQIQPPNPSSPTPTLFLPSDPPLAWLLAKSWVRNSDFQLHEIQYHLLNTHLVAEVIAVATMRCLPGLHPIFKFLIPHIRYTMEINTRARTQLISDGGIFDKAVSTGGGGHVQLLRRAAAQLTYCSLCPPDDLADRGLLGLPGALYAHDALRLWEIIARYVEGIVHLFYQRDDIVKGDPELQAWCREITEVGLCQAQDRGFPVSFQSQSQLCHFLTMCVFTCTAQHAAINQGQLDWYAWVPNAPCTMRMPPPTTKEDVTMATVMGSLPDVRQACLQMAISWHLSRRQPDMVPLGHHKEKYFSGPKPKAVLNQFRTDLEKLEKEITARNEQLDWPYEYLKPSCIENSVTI
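Hydroperoxide product was detected by ferrous iron/xylenol orange as the 573 to 405 nm absorbance ratio. Arachidonic acid at 40 uM (final) was turned over for 30 min at room temperature by 150 nM human 12hLO, pH 7.0 Hepes buffer, after 15 min compound preincubation.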
DT40 TDP1 CPT: DT40-hTDP1 cell growth loss with CPT; chicken DT40 Tdp1-/-;hTDP1 cells + 20 nM CPT, ATP luminescence, 48 h; Potency, µM (titrated, usually from 46.2 µM), for the others: top-dose activity change, negative = growth inhibition, hits mostly inhibitors; hit rate 12% among 420,000; AID 686979; note: potency is the fitted concentration of half-maximal effect; nearly all actives have a fitted effect of over 55% in size
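Chicken DT40 Tdp1-/- cells complemented with human TDP1, 400 cells/well, exposed to compounds plus 20 nM camptothecin for at least 48 h at 37 C; viability read as ATP content by CellTiter-Glo luminescence.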
HT1080-NT tox: kills 2HG-producing HT-1080-NT fibrosarcoma cells. hit rate 1.6% among 360,000. HT-1080-NT fibrosarcoma viability, CellTiter-Glo ATP luminescence, 48 h. Potency, µM (doses to about 46.1 µM), for the others: at the highest dose activity, negative = less viability, actives largely listed as cytotoxic;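 note: NT is the 2HG producing partner of a matched IDH1 knockdown line; potency is the fitted concentration of half-maximal effect; 0% = DMSO-treated cells and -100% = media-only wells without cells; nearly all actives have a fitted effect of over 55% in size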
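750 cells/well, RPMI + 5% FBS; 2 h settle, compound pin-transfer, 48 h at 37 degrees C. CellTiter-Glo 10 min RT, luminescence. Normalized to DMSO and media-only wells.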
DT40 TDP1 no CPT: qHTS for Inhibitors of human tyrosyl-DNA phosphodiesterase 1 (TDP1): qHTS in cells in absence of CPT | DT40 Tdp1-/- hTDP1 cells, no CPT, ATP luminescence, 48 h | Potency, µM (doses to about 46.2 µM), without a hit: at the highest dose activity change, negative = growth inhibition, actives largely listed as inhibitors | hit rate 15% among 420,000 | AID 686978, 2013; note: potency is the fitted concentration of half-maximal effect; nearly all actives have a fitted effect of over 55% in size
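Chicken DT40 Tdp1-/- cells stably complemented with human TDP1 were seeded at 400 cells/well with DMSO in place of 20 nM camptothecin. After compound pinning, cells grew at least 48 hr at 37 °C; viability read by CellTiter-Glo luminescence.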
IL-1B inflam inh: blocks inflammasome-driven IL-1 beta release; THP-1 LPS/ATP IL-1B secretion, AlphaLISA, 16 h; hits give low values; activity change, % at 57.5 µM; hit rate 4.7% among 360,000; in the data active = activity change below about -50%; inconclusive = mostly about -30% to -49%
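THP-1 cells pretreated 1 hr with compounds (up to 57.5 uM final), then stimulated with LPS (250 ng/mL final) plus ATP (1.25 mM final); secreted IL-1B measured by AlphaLISA after 16 hr, decreased signal indicating inhibition.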
* marks the source's active call; other numbers are inactive results; i = inactive; ? = inconclusive; / = no result given; ! = not active in a repeat. Unless noted, calls come from the whole dose curve; as a rule, active = well fitted curve in the direction sought with a large enough effect; inconclusive = small, poorly fitted or top-dose-only effect, or another doubt; inactive = no such curve, though single readings can be large; an effect the other way counts as inactive or inconclusive. Unless noted, % is set by controls: 0 for no effect and ±100 for the full control effect.

SMILES	HT1080 IDH1KD tx	12-LOX inh	DT40 TDP1 CPT	HT1080-NT tox	DT40 TDP1 no CPT	IL-1B inflam inh
CC(C)NC(=O)N[C@H]1CCN(C(=O)c2cnccn2)[C@@H]1C(=O)N[C@@H](CCCNC(=O)c1cnccn1)C(N)=O	/	-1%	/	/	/	/
CN1CCN(C(=O)CCN2C(=O)/C(=C\c3ccccc3F)SC2=S)CC1	?	?	-104%	-13%	?	-51*
Cc1cc(C)nc(/N=C(\N)Nc2cccc(OCc3ccccc3)c2)n1	?	?	16µM*	?	12µM*	-68*
CC(CCc1ccccc1)NC(=O)COC(=O)c1ccc(S(C)(=O)=O)c([N+](=O)[O-])c1 (stereo not given)	7.3µM*	-3%	2.3µM*	16µM*	2.3µM*	-108*
CC#CC[N+](C)(C)CCCCCCCCCCCC	23µM*	-1%	0.58µM*	23µM*	0.46µM*	0
CC(=NNC(=S)N1CCCCC1)c1ccccn1	?	45µM*	0.026µM*	-20%	0.0082µM*	-74*
O=C1CCCN1CCCN1C(=O)[C@H]2CN(Cc3ccc(Cl)cc3)C[C@H]2C1=O	/	49%	/	/	/	/
Cc1ccc(C=C2C=C(c3ccccc3)OC2=O)cc1	8%	-20%	?	-1%	26µM*	-19
CCCCNC(=O)C1(C)CCN1C(=O)c1ccc2c(c1)C(C)(C)CCC2(C)C (stereo not given)	-4%	27%	21µM*	19%	13µM*	47
O=c1[nH]c2cc3c(cc2cc1CN(Cc1nnnn1CC1CCCO1)C1CCCCC1)OCO3 (stereo not given)	0%	-14%	?	3%	?	-4
O=S(=O)(NC1CCCCC1N1CCCCC1)c1ccccc1 (stereo not given)	14%	-3%	2%	7%	10%	-7
NS(=O)(=O)c1ccc(NC(=O)COC(=O)C2(c3ccccc3F)CCCC2)cc1	-13%	-15%	?	-1%	?	-62*
COc1ccc(C2=NN(c3nc(-c4ccccc4)c(CC(=O)O)s3)C(c3ccco3)C2)cc1 (stereo not given)	3%	11µM*	-25%	-1%	-5%	8
Cc1ccc(/C=N/n2c(-c3cccnc3)n[nH]c2=S)s1	15%	?	0%	7%	-20%	-54*
COc1ccc(C(=O)c2sc3nc4c(c(C(F)(F)F)c3c2N)CN(C(C)=O)CC4)cc1OC	/	0%	18µM*	/	16µM*	/
Cc1ccc(CN2CCC[C@]3(N[C@H](c4ccc(C(F)(F)F)cc4)[C@@H]4C(=O)N(Cc5ccccc5)C(=O)[C@@H]43)C2=O)cc1	-23%	8.9µM*	21µM*	-13%	21µM*	-14
CCn1nc(C(=O)Nc2cc(C(F)(F)F)ccc2N2CCOCC2)c2ccccc2c1=O	/	2%	/	/	/	/
Cc1cccc(-c2c(NC(=O)C(C)C)oc3c(C)cccc3c2=O)c1	/	5%	/	/	/	/
CCn1c2ccccc2c2cc(/C=N/NC(=O)c3cc(O)cc(O)c3)ccc21	?	-4%	-22%	?	?	-106*
COc1cccc(C(=O)N2CCN(c3oc(-c4ccccc4)nc3C#N)CC2)c1	/	-10%	/	/	/	/
CCOc1ccc2[nH]c(=O)c(CN(CCCN3CCOCC3)Cc3nnnn3Cc3ccc(OC)cc3)cc2c1	?	-14%	?	-25%	21µM*	-16
Cc1ccc(S(=O)(=O)N2C[C@@H]3CCCC[C@@H]3[C@@H](C)[C@H]2c2cn(Cc3ccccc3)c3ncccc23)cc1	-1%	2%	12µM*	-2%	?	-1
Nc1[nH]c(C(=O)c2ccc(Br)cc2)c(-c2ccc(Br)cc2)c1C(=O)NCc1ccc(-c2ccccc2)cc1	/	-15%	/	/	/	/
COc1cc2cc(CN(C(=O)Nc3ccccc3)C3CCCC3)c(=O)[nH]c2cc1OC	-7%	7%	-14%	0%	-23%	?
CN1CC(=O)N(C2CCCNC2)Cc2c(NCc3ccc4c(c3)OCO4)ncnc21 (stereo not given)	/	4.5µM*	/	/	/	/
SMILES	HT1080 IDH1KD tx	12-LOX inh	DT40 TDP1 CPT	HT1080-NT tox	DT40 TDP1 no CPT	IL-1B inflam inh
COc1ccc(/C=N/Nc2ccc([N+](=O)[O-])cc2S(=O)(=O)N2CCN(C)CC2)cc1	0%	-20%	-1%	6%	13%	4
COC(=O)[C@]12CCCCC=C1N(Cc1cccc3ccccc13)C(=O)[C@H](CC(=O)NCc1cccc3ccccc13)C2	-16%	11%	?	-14%	?	-19
CCN(CC)c1ccc(-c2n[nH]c(=S)n2-c2ccccc2C)cc1	-8%	0%	21µM*	-18%	18µM*	43
CCOC(=O)c1ccc(NC(=O)CCCn2c(=O)c3cccn3c3cccnc32)cc1	/	?	?	/	18µM*	/
O=C(COC(=O)c1ccccc1C(=O)OCC(=O)NCCc1c[nH]c2ccccc12)NCCc1c[nH]c2ccccc12	-23%	-1%	?	?	23µM*	-20
CN(C(=O)COC(=O)/C=C/c1cccc([N+](=O)[O-])c1)C1CCS(=O)(=O)C1 (stereo not given)	16µM*	-22%	-12%	23µM*	0%	-9
Cc1ccccc1C(=O)Nc1ccccc1C(=O)OCc1cc(=O)n2ccsc2n1	/	-27%	-1%	/	-12%	/
O=C(CSc1ncc(-c2ccccc2)n1-c1ccccc1)NCc1ccco1	-24%	16%	?	7%	16µM*	-2
COc1ccc(CNC(=O)NC2CCc3nnc(C4CC4)n3CC2)cc1 (stereo not given)	/	-5%	/	/	/	/
Cc1cc(C)n2nc(SCC(=O)NC3CCCCC3C)nc2n1 (stereo not given)	0%	7%	2%	-3%	-12%	-4
O=C(Nc1nccs1)c1ccc(Cl)c([N+](=O)[O-])c1	1%	156%	5%	-3%	3%	-69*
CCOC(=O)C1CCN(C(=O)COc2cc(O)c3c(=O)cc(-c4ccccc4)oc3c2)CC1	/	0%	/	/	/	/
CC1CN(C(=S)SCC(=O)c2ccc([N+](=O)[O-])cc2)CC(C)O1 (stereo not given)	-3%	-24%	2.6µM*	-13%	5.2µM*	-23
Cc1ccc(CNC(=O)Cn2cc(S(=O)(=O)Cc3ccccc3F)c3ccccc32)cc1	/	?	15µM*	/	?	/
CC(C)c1nc(CN(C)C(=O)C2CCC(=O)N(C3CCCC3)C2)cs1 (stereo not given)	/	51%	/	/	/	/
CC1=C(C(=O)Nc2ccccc2)C(c2ccc(O)cc2)n2nc(SCc3ccccc3)nc2N1 (stereo not given)	/	0%	-17%	/	-29%	/
CCN1CCC(N(Cc2ccc3c(c2)OCO3)C(=O)Nc2ccc(Br)c(C)c2)CC1	/	?	?	/	16µM*	/
